Results from PubChem BioAssay AID1159580 (chemical genetic matrix, 2015).
The campaign covered roughly 5,500 compounds. About 2,000 (36%) were called active. Another 18% or so got no clear call; they are omitted. No stated cut-off is given here; in the data, active means normalized growth mostly below about 0.91 (no sharp cut-off); inconclusive means no clear call, values can overlap the other calls; inactive means mostly above about 0.92. This is one part of the list.

Assay: chemical genetic growth profiling, strain panel (AID 1159580);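 further: tested at 20 µM; growth read once vehicle control cultures reached saturation at 30 °C; 1 = growth at the plate median or of vehicle wells; lower values mean less growth of the strain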
Details: growth OD

Measured: normalized growth

O=C1C(Cl)=C(Cl)C(=O)C(Cl)=C1Cl
active: S. cerevisiae deletion strains, locus YKL009W, strain mrt4, active compounds read low 1.17 [resistant] | S. cerevisiae deletion strains, locus YKL068W, active compounds read low 0.12 | S. cerevisiae deletion strains, locus YKL085W, strain MDH1 (second series), active compounds read low 0.0519 | S. cerevisiae deletion strains, locus YKL085W, strain MDH1, active compounds read low 0.0519 | S. cerevisiae deletion strains, locus YKL160W, strain elf1, active compounds read low 0.901 | S. cerevisiae deletion strains, locus YKL190W, strain CNB1, active compounds read low 0.629 | S. cerevisiae deletion strains, locus YKR001C, strain vps1, active compounds read low 0.094 | S. cerevisiae deletion strains, locus YLR027C, strain aat2, active compounds read low 0.899 | S. cerevisiae deletion strains, locus YLR039C, strain RIC1, active compounds read low 0.275 | S. cerevisiae deletion strains, locus YLR102C, strain apc9, active compounds read low 0.254 | S. cerevisiae deletion strains, locus YLR113W, strain HOG1, active compounds read low 0.145 | S. cerevisiae deletion strains, locus YLR221C, strain rsa3, active compounds read low 0.855 | S. cerevisiae deletion strains, locus YLR262C, strain YPT6 (second series), active compounds read low 0.703 | S. cerevisiae deletion strains, locus YLR262C, strain YPT6, active compounds read low 0.168 | S. cerevisiae deletion strains, locus YLR268W, strain sec22, active compounds read low 0.256 | S. cerevisiae deletion strains, locus YLR330W, strain CHS5, active compounds read low 0.129 | S. cerevisiae deletion strains, locus YLR342W, strain FKS1 (second series), active compounds read low 0.243 | S. cerevisiae deletion strains, locus YLR371W, strain rom2, active compounds read low 0.151 | S. cerevisiae deletion strains, locus YLR418C, strain cdc73, active compounds read low 0.292 | S. cerevisiae deletion strains, locus YML016C, strain PPZ1, active compounds read low 0.776 | S. cerevisiae deletion strains, locus YML120C, strain ndi1, active compounds read low 0.9 | S. cerevisiae deletion strains, locus YML124C, strain tub3, active compounds read low 0.708 | S. cerevisiae deletion strains, locus YMR078C, strain ctf18, active compounds read low 0.551 | S. cerevisiae deletion strains, locus YMR125W, strain sto1, active compounds read low 0.792 | S. cerevisiae deletion strains, locus YMR223W, strain ubp8, active compounds read low 0.182 | S. cerevisiae deletion strains, locus YMR263W, strain SAP30, active compounds read low 0.794 | S. cerevisiae deletion strains, locus YMR307W, strain GAS1, active compounds read low 0.112 | S. cerevisiae deletion strains, locus YNL067W, strain RPL9B, active compounds read low 0.63 | S. cerevisiae deletion strains, locus YNL071W, strain lat1, active compounds read low 0.824 | S. cerevisiae deletion strains, locus YNL128W, strain TEP1, active compounds read low 0.341 | S. cerevisiae deletion strains, locus YNL153C, strain GIM3, active compounds read low 0.814 | S. cerevisiae deletion strains, locus YNL183C, strain NPR1, active compounds read low 0.0843 | S. cerevisiae deletion strains, locus YNL209W, strain ssb2, active compounds read low 0.888 | S. cerevisiae deletion strains, locus YNL233W, strain BNI4, active compounds read low 0.17 | S. cerevisiae deletion strains, locus YNL248C, strain rpa49, active compounds read low 0.884 | S. cerevisiae deletion strains, locus YNL250W, strain rad50, active compounds read low 0.0728 | S. cerevisiae deletion strains, locus YNL271C, strain bni1, active compounds read low 0.0654 | S. cerevisiae deletion strains, locus YNL298W, strain CLA4, active compounds read low 0.0642 | S. cerevisiae deletion strains, locus YNL307C, strain MCK1, active compounds read low 0.206 | S. cerevisiae deletion strains, locus YNL322C, strain KRE1, active compounds read low 0.849 | S. cerevisiae deletion strains, locus YNR052C, strain pop2, active compounds read low 0.911 | S. cerevisiae deletion strains, locus YOL006C, strain TOP1, active compounds read low 0.357 | S. cerevisiae deletion strains, locus YOR061W, strain CKA2, active compounds read low 0.617 | S. cerevisiae deletion strains, locus YOR069W, strain VPS5, active compounds read low 0.577 | S. cerevisiae deletion strains, locus YOR070C, strain gyp1, active compounds read low 0.917 | S. cerevisiae deletion strains, locus YOR083W, strain WHI5, active compounds read low 0.871 | S. cerevisiae deletion strains, locus YOR106W, strain vam3, active compounds read low 0.856 | S. cerevisiae deletion strains, locus YOR136W, strain idh2, active compounds read low 0.307 | S. cerevisiae deletion strains, locus YOR184W, strain ser1, active compounds read low 0.195 | S. cerevisiae deletion strains, locus YOR231W, strain MKK1, active compounds read low 0.124 | S. cerevisiae deletion strains, locus YOR316C, strain cot1, active compounds read low 0.677 | S. cerevisiae deletion strains, locus YPL051W, strain arl3, active compounds read low 0.841 | S. cerevisiae deletion strains, locus YPL055C, strain LGE1, active compounds read low 0.408 | S. cerevisiae deletion strains, locus YPL106C, strain sse1, active compounds read low 0.838 | S. cerevisiae deletion strains, locus YPL256C, strain CLN2, active compounds read low 0.132 | S. cerevisiae deletion strains, locus YPR119W, strain clb2, active compounds read low 0.444 | S. cerevisiae deletion strains, locus YPR141C, strain kar3, active compounds read low 0.11 | S. cerevisiae deletion strains, locus YPR163C, strain tif3, active compounds read low 0.321 | S. cerevisiae deletion strains, locus YPR167C, strain met16, active compounds read low 0.176 | S. cerevisiae deletion strains, strain wtn01, active compounds read low 0.32 | S. cerevisiae strains, strain wild type, active compounds read low 0.423
inactive: S. cerevisiae deletion strains, locus YKR026C, strain gcn3, active compounds read low 0.987 | S. cerevisiae deletion strains, locus YKR091W, strain srl3, active compounds read low 0.99 | S. cerevisiae deletion strains, locus YLL001W, strain dnm1, active compounds read low 0.958 | S. cerevisiae deletion strains, locus YLL026W, active compounds read low 0.98 | S. cerevisiae deletion strains, locus YLL041C, strain sdh2, active compounds read low 0.988 | S. cerevisiae deletion strains, locus YLR058C, strain SHM2, active compounds read low 0.966 | S. cerevisiae deletion strains, locus YLR258W, strain gsy2, active compounds read low 0.978 | S. cerevisiae deletion strains, locus YLR320W, strain mms22, active compounds read low 0.92 | S. cerevisiae deletion strains, locus YLR342W, strain FKS1, active compounds read low 0.935 | S. cerevisiae deletion strains, locus YLR357W, strain rsc2, active compounds read low 0.86 | S. cerevisiae deletion strains, locus YLR370C, strain arc18, active compounds read low 0.919 | S. cerevisiae deletion strains, locus YLR384C, strain iki3, active compounds read low 0.966 | S. cerevisiae deletion strains, locus YML032C, strain rad52, active compounds read low 0.912 | S. cerevisiae deletion strains, locus YMR058W, strain fet3, active compounds read low 0.909 | S. cerevisiae deletion strains, locus YMR129W, active compounds read low 0.957 | S. cerevisiae deletion strains, locus YMR205C, strain PFK2, active compounds read low 0.932 | S. cerevisiae deletion strains, locus YMR231W, strain pep5, active compounds read low 0.971 | S. cerevisiae deletion strains, locus YNL322C, strain KRE1 (second series), active compounds read low 0.924 | S. cerevisiae deletion strains, locus YNR049C, strain mso1, active compounds read low 0.989 | S. cerevisiae deletion strains, locus YOL012C, strain htz1 0.457 | S. cerevisiae deletion strains, locus YOL147C, strain pex11, active compounds read low 0.986 | S. cerevisiae deletion strains, locus YOR001W, strain rrp6, active compounds read low 0.915 | S. cerevisiae deletion strains, locus YOR080W, strain dia2, active compounds read low 0.98 | S. cerevisiae deletion strains, locus YOR144C, strain elg1, active compounds read low 0.985 | S. cerevisiae deletion strains, locus YOR265W, strain rbl2, active compounds read low 0.959 | S. cerevisiae deletion strains, locus YOR270C, strain vph1, active compounds read low 0.977 | S. cerevisiae deletion strains, locus YOR290C, strain snf2, active compounds read low 0.941 | S. cerevisiae deletion strains, locus YPL078C, strain atp4, active compounds read low 0.964 | S. cerevisiae deletion strains, locus YPL240C, strain hsp82, active compounds read low 0.979 | S. cerevisiae deletion strains, locus YPL241C, strain CIN2, active compounds read low 0.995
